For test [1], the system named is Vero E6 infected with SARS-CoV-2. Description: morphology score (similarity to uninfected cells); higher = more like uninfected cells. The conditions noted are these: 24 h.
The test system is the same in test [2]. As to the kind of experiment: SARS-CoV-2 infection rate relative to infected DMSO; higher = more infection, active = 60 or less. The conditions noted are these: 24 h.

36 compounds from the supplement of paper PMC13380429 can be followed below.

`CC1(C)CC(=O)C(C2C3=C(CC(C)(C)CC3=O)Oc3ccccc32)C(=O)C1` (configuration not stated) (10 µM): in test [1], the morphology score came out at 0.28. Further, in test [2], the SARS-CoV-2 infection rate is 98% (inactive).
The corresponding values for `CC1=NN(c2ccc(C)c(C)c2)C(=O)/C1=N\Nc1cccc(-c2cccc(C(=O)O)c2)c1O` [eltrombopag] (10 µM) are 0.143 and 99% (inactive).
The corresponding values for `O=C1OC2(c3ccccc31)c1cc(I)c(O)c(I)c1Oc1c2cc(I)c(O)c1I` [erythrosine] (0.833333 µM) are 0.0913 and 116% (inactive).
For `COc1cc2c(NC3CCN(C(C)C)CC3)nc(N3CCC(F)(F)CC3)nc2cc1OCCCN1CCCC1` (10 µM) the same measures were 0.243 and 25.5% (active).
`CC(C)OC(=O)CNC(=O)[C@H](CS)NC(=O)CC[C@H](N)C(=O)O` [glutathione-monoisopropyl-ester] (10 µM): in test [1], the morphology score was 0.0539. Moreover, in test [2], the SARS-CoV-2 infection rate was 101% (inactive).
For `CCOc1nc2cccc(C(=O)OCc3oc(=O)oc3C)c2n1Cc1ccc(-c2ccccc2-c2noc(=O)[nH]2)cc1` [azilsartan-medoxomil] (10 µM) the same measures were -0.168 and 116% (inactive).
For `CC(C)OC(=O)N1CCC(Oc2ncnc3c2cnn3-c2ccc(S(C)(=O)=O)cc2F)CC1` (10 µM) the same measures were 0.0759 and 98% (inactive).
The corresponding values for `COc1ccc(N(C)c2nc(C)nc3ccccc23)cc1` [verubulin] (10 µM) are -0.0973 and 95% (inactive).
With `COc1ccc(-c2nc(C(=O)N3CCN(C)CC3)sc2-c2ccc(OC)cc2)cc1` (10 µM), in test [1], the morphology score came to 0.211. For the same compound, the SARS-CoV-2 infection rate in test [2] is 93.5% (inactive).
For `Cc1ccnc(NS(=O)(=O)c2ccc(N)cc2)n1` [sulfamerazine] (10 µM) the same measures were 0.0324 and 108% (inactive).
For `CCc1ccc(OCc2ccccc2C(=O)Nc2ccc3nc(C)cc(N)c3c2)cc1` (0.833333 µM) the same measures were 0.313 and 89% (inactive).
For `COc1cc2c(cc1OC)[C@@H]1Cc3ccc(OC)c(OC)c3CN1CC2` [rotundine] (10 µM) the same measures were 0.0444 and 110% (inactive).
Turning to `CCCC(=O)O` [sodium-butyrate] (10 µM), in test [1], the morphology score stood at 0.0558. Besides, the SARS-CoV-2 infection rate in test [2] is 110% (inactive).
For `N#Cc1ccc(N2CCN(C(=O)COc3ccc4[nH]cc(CCN)c4c3)CC2)cc1` [donitriptan] (10 µM) the same measures were -0.0047 and 100% (inactive).
The corresponding values for `CC(=O)/N=c1/[nH]c(C)c(-c2ccc(Cl)c(S(=O)(=O)NCCO)c2)s1` (0.833333 µM) are 0.335 and 104% (inactive).
For `Cc1ccc(NC(=O)c2ccc(CN3CCN(C)CC3)cc2)cc1Nc1nccc(-c2cccnc2)n1` [imatinib] (10 µM) the same measures were 0.738 and 37% (active).
For the compound `CCSc1ccc2c(c1)N(CCCN1CCN(C)CC1)c1ccccc1S2` [thiethylperazine] (10 µM), in test [1], the morphology score amounted to 0.722. Besides, in test [2], the SARS-CoV-2 infection rate was 29.5% (active).
On to `O=C(O)C(Cl)Cl` [dichloroacetate] (10 µM), for which the morphology score in test [1] was 0.236. Besides, the SARS-CoV-2 infection rate in test [2] is 88.5% (inactive).
The corresponding values for `CNCCC(Oc1ccc(C(F)(F)F)cc1)c1ccccc1` (configuration not stated) [fluoxetine] (10 µM) are 0.539 and 66% (inactive).
For the compound `NP(N)(=O)NC(=O)c1ccc(F)cc1` [flurofamide] (10 µM), the morphology score in test [1] turned out to be 0.21. Moreover, the SARS-CoV-2 infection rate in test [2] is 94.5% (inactive).
For `C[C@@H](c1nc(-c2ccc(C#N)cc2)cs1)[C@](O)(Cn1cncn1)c1ccc(F)cc1F` [ravuconazole] (10 µM) the same measures were 0.0292 and 107% (inactive).
In test [1], `CC(C)CN(C[C@@H](O)[C@H](Cc1ccccc1)NC(=O)O[C@H]1CCOC1)S(=O)(=O)c1ccc(N)cc1` [amprenavir] (10 µM) had a morphology score of 0.0911. Besides, in test [2], the SARS-CoV-2 infection rate is 110% (inactive).
For `OCCCCO` [1,4-butanediol] (10 µM) the same measures were 0.0223 and 105% (inactive).
The corresponding values for `CC(C)(C(=O)NCC(F)(F)C(F)(F)F)C(=O)N[C@@H]1C(=O)Nc2ccccc2-c2ccccc21` (10 µM) are 0.217 and 86% (inactive).
For `CN(C)CCOc1ccc(/C(=C(/CCCl)c2ccccc2)c2ccccc2)cc1` [toremifene] (0.833333 µM) the same measures were -0.0544 and 112% (inactive).
On to `O=C1CCc2cc(OCCCCc3nnnn3C3CCCCC3)ccc2N1` [cilostazol] (10 µM), for which the morphology score in test [1] was -0.112. Further, the SARS-CoV-2 infection rate in test [2] is 110% (inactive).
The corresponding values for `O=C1C[C@@H](c2ccc(O)cc2)Oc2cc(O)ccc21` (10 µM) are 0.025 and 110% (inactive).
For `CC(=O)OCC1=C(C(=O)O)N2C(=O)[C@@H](NC(=O)Cc3cccs3)[C@H]2SC1` [cephalothin] (10 µM) the same measures were -0.0126 and 102% (inactive).
For `Cc1cc(O)ccc1Cl` [chlorocresol] (10 µM) the same measures were 0.0498 and 95.5% (inactive).
For `CCCN1C[C@H](CSC)C[C@@H]2c3cccc4[nH]cc(c34)C[C@H]21` [pergolide] (10 µM), the morphology score in test [1] was 0.343. Also, in test [2], the SARS-CoV-2 infection rate was 78% (inactive).
As for `Cc1c2oc3c(C)ccc(C(=O)N[C@@H]4C(=O)N[C@H](C(C)C)C(=O)N5CCC[C@H]5C(=O)N(C)CC(=O)N(C)[C@@H](C(C)C)C(=O)O[C@@H]4C)c3nc-2c(C(=O)N[C@@H]2C(=O)N[C@H](C(C)C)C(=O)N3CCC[C@H]3C(=O)N(C)CC(=O)N(C)[C@@H](C(C)C)C(=O)O[C@@H]2C)c(N)c1=O` [dactinomycin] (10 µM), the morphology score in test [1] is -0.16. Besides, the SARS-CoV-2 infection rate in test [2] was 109% (inactive).
The corresponding values for `COc1cc(CNC(=O)CCCC/C=C/C(C)C)ccc1O` [capsaicin] (10 µM) are 0.0697 and 107% (inactive).
For `N=C(N)NCCN1CCCCCCC1` [guanethidine] (10 µM) the same measures were -0.0499 and 109% (inactive).
The corresponding values for `Cc1noc(-c2ccc(-c3ccc(CC(=O)O)cc3)cc2)c1NC(=O)O[C@H](C)c1ccccc1` (0.833333 µM) are 0.148 and 112% (inactive).
Regarding `OC[C@H]1O[C@H]([S-])[C@H](O)[C@@H](O)[C@@H]1O.[Au+]` [aurothioglucose] (10 µM), in test [1], the morphology score is -0.0654. In test [2], the SARS-CoV-2 infection rate is 110% (inactive).
For `CC(=O)Oc1cccc(C(=O)O)c1OC(C)=O` [dipyrocetyl] (10 µM) the same measures were 0.209 and 85% (inactive).
